“And” between values parts separate entries of the source, which are not always exact repeats. Equal values may be shown once. Inconclusive results are not listed. The source made the active and inactive calls. Unless noted, calls follow the shape of the dose curve; as a rule, active = well fitted curve in the direction sought with a large enough effect; inconclusive = small, poorly fitted or top-dose-only effect, or another doubt; inactive = no such curve, though single readings can be large; an effect the other way counts as inactive or inconclusive.
Tests used:
[1] = biological target: Hexokinase-4 (Homo sapiens) + Glucokinase regulatory protein (Homo sapiens) (UniProt P35557+Q14397); assay: qHTS assay for inhibitors of recombinant human GCK-GKRP interaction: HTRF assay (AID 743207);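 also: 0% = DMSO with GCK present and -100% = DMSO wells lacking GCK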
Sequence of Hexokinase-4 (Homo sapiens) + Glucokinase regulatory protein (Homo sapiens) (P35557 whole entry, looked up): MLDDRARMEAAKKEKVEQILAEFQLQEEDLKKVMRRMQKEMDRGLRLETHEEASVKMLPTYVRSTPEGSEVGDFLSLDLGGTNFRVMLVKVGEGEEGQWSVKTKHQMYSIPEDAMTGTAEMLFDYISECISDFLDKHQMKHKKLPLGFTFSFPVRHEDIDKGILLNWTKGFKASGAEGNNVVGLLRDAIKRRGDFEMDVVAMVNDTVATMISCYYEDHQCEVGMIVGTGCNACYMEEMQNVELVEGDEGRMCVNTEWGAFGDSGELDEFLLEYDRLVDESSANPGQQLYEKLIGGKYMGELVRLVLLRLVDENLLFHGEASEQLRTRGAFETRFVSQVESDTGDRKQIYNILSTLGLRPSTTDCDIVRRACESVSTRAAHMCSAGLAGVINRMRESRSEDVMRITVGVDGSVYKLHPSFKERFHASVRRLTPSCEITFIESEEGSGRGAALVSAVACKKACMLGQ
Sequence of Hexokinase-4 (Homo sapiens) + Glucokinase regulatory protein (Homo sapiens) (Q14397 whole entry, looked up): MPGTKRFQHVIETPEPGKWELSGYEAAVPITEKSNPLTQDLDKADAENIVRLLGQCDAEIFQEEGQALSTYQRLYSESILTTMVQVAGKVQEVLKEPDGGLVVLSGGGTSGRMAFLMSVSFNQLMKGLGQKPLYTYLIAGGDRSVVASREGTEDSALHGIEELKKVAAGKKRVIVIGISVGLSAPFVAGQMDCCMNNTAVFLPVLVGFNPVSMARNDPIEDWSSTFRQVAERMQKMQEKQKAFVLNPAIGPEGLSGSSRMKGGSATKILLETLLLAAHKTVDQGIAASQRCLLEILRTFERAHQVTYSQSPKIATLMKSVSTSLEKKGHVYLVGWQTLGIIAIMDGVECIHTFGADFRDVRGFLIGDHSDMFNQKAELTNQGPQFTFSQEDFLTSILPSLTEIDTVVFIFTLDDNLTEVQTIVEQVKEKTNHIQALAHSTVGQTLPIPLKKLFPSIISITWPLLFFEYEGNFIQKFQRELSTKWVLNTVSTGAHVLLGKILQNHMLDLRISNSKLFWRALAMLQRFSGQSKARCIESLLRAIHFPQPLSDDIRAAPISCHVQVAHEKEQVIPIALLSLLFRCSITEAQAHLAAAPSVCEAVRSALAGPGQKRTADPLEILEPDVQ
Outline: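 Steps: dispense GCK–GKRP complex (5 nM each, GST- and FLAG-tagged) with 2 uM S6P; pin in compounds; add XL665/Eu-cryptate-labelled antibodies; incubate 60 min at room temperature; read time-resolved FRET at 665 and 615 nm.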

[2] = qHTS Assay for Identifying Gametocytocidal Compounds (AID 743244); also: potency is read from the fitted curve at half-maximal effect;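 as to max response: % is scaled to controls: 0 for no effect and ±100 for the full control effect; actives lower the fluorescent signal which means gametocytes are killed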; details: P. falciparum 3D7 stage III-V gametocytes, alamarBlue, 72 h; max response: stronger effect = lower value
Outline: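 Compounds are pinned into medium, gametocytes (stage III–V, 3D7, 20,000 cells/well) added, and plates held 72 h at 37 °C in 5% CO2. AlamarBlue follows for 24 h before fluorescence reading.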

[3] = qHTS profiling of the MIPE4 collection as inhibitors of Plasmodium falciparum (3D7) proliferation (AID 743344; call rule not given here;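 also: scaled between DMSO vehicle wells and 0.29 µM artemisinin as full inhibition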); details: P. falciparum 3D7 in erythrocytes, SYBR Green DNA fluorescence, 72 h; at 28.5 µM (top of the series) unless noted
Outline: (§1)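 Parasite DNA was quantified by SYBR Green I fluorescence (ex 485, em 535 nm) after overnight lysis in saponin/Triton buffer at room temperature. Cultures at 0.3% parasitemia and 2.5% hematocrit were first exposed to compound for 72 h at 37 C; signals were normalised to artemisinin (0.29 uM) and vehicle wells.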

[4] = qHTS profiling of the MIPE4 collection as inhibitors of Plasmodium falciparum (DD2) proliferation (AID 743345; call rule not given here); details: P. falciparum Dd2 in erythrocytes, SYBR Green DNA, 72 h; at 28.5 µM (top of the series) unless noted
Outline: as §1

[5] = qHTS profiling of the MIPE4 collection as inhibitors of Plasmodium falciparum (DD2) proliferation (Rep 2) (AID 743346; call rule not given here); details: P. falciparum Dd2 in erythrocytes, SYBR Green DNA, 72 h; at 28.5 µM (top of the series) unless noted
Outline: as §1

[6] = qHTS profiling of the MIPE4 collection as inhibitors of Plasmodium falciparum (HB3) proliferation (AID 743347; call rule not given here;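 also: plate controls were DMSO vehicle wells for no effect and artemisinin wells for full effect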); details: P. falciparum HB3 in erythrocytes, SYBR Green DNA, 72 h; at 28.5 µM (top of the series) unless noted
Outline: as §1

[7] = High-throughput drug toxicity screening in the BPDCN cell line Gen2.2 (AID 1224824; call rule not given here;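 also: cells exposed to compounds for 48 h before reading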); details: Gen2.2 BPDCN cells; at 45.8 µM (top of the series) unless noted
Outline: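 Gen2.2, 500 cells/well, phenol red-free RPMI/10% FBS/Pen-Strep; 48 h cpd, 37 °C/5% CO2; CTG lum, 15 min RT. Norm: DMSO = 100%, bortezomib 9.2 uM final = 0%.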

[8] = High-throughput drug toxicity screening in the BPDCN cell line Cal-1 (AID 1224825; call rule not given here); details: Cal-1 BPDCN cell viability, qHTS; at 45.8 µM (top of the series) unless noted
Outline: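 CellTiter-Glo luminescence after 48 h compound exposure; percent activity scaled with DMSO as 100% and bortezomib (9.2 uM final) as 0%. Cal-1 cells seeded at 500/well in RPMI, 10% FBS, no phenol red.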

[9] = qHTS assay for measurement of the activity of small molecule inhibitors on Zika virus induced Caspase-3 activity in human iPSC derived neural progenitor cells (hNPCs) (AID 1224857); also: % of control where 0% means no effect; nearly all actives have a fitted effect of over 65% in size
Outline: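 Pretreat hNPCs with compound 1 h; infect ZIKV 2 FFU/cell; 6 h 37 C, 5% CO2; Caspase-Glo 3/7, 30 min RT; luminescence; normalize to no-virus and virus-only wells.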

[10] = qHTS assay for measurement of the activity of small molecule inhibitors on Zika virus induced Caspase-3 activity in human astrocytoma cells (AID 1224859);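 also: plate controls were ZIKV-infected untreated cells for no effect and uninfected cells for full effect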
Outline: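 Human SNB-19 astrocytoma cells in RPMI 1640 with 10% FBS receive compound one hour ahead of Zika virus at 2 FFU/cell. After 6 h infection, caspase-3/7 activity is detected by Caspase-Glo luminescence.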

[11] = qHTS assay to identify small molecule inhibitors of chordoma cells - UCH-2 (AID 1259356); also: % is scaled to controls: 0 for no effect and ±100 for the full control effect
[12] = qHTS assay for cell viability of HEK293 cells (AID 743288); details: ATP luminescence (CellTiter-Glo), 18 h; max response: stronger effect = lower value; also: % is scaled to controls: 0 for no effect and ±100 for the full control effect; nearly all actives have a fitted effect of over 50% in size
Outline: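 Quantitative high-throughput screen: compounds were pinned onto parental HEK293 cells (2,000 per well) after a minimum 5 h settling at 37 C, incubated 18 h at 37 C, and intracellular ATP measured by luciferase luminescence.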

[13] = qHTS Screen of the MIPE 4.0 Collection Against Ewings Sarcoma (RDES) (AID 1259252); also: nearly all actives have a fitted effect of over 35% in size; also: potency is read from the fitted curve at half-maximal effect
Outline: (§2)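 Dose series incubated 48 h with cells in RPMI plus 5% FBS, glutamine and penicillin/streptomycin; cell viability then quantified via CellTiter-Glo.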

[14] = qHTS assay to identify small molecule inhibitors of chordoma cells - UCH-1 (AID 1259355); also: % is scaled to controls: 0 for no effect and ±100 for the full control effect; nearly all actives have a fitted effect of over 55% in size
Outline: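 Screening used approved and investigational drugs in 15-point titration against 800 seeded cells per well. A fixed combination of auranofin with camptothecin, doxorubicin, rubitecan and topotecan followed compound addition, and growth was scored by CellTiter-Glo after 48hr.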

[15] = qHTS Screen of the MIPE 4.0 Collection Against Ewings Sarcoma (EW8) (AID 1259255); also: nearly all actives have a fitted effect of over 35% in size; also: potency is read from the fitted curve at half-maximal effect;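 as to viability: 100% = DMSO-treated cells and 0% = medium-only wells without cells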
Outline: as §2

[16] = qHTS Screen of the MIPE 4.0 Collection Against Ewings Sarcoma (TC32) (AID 1259256); also: nearly all actives have a fitted effect of over 45% in size; also: potency is read from the fitted curve at half-maximal effect
Outline: as §2

[17] = qHTS Screen of the MIPE 4.0 Collection Against Ewings Sarcoma (TC71) (AID 1259253); also: nearly all actives have a fitted effect of over 40% in size; also: potency is read from the fitted curve at half-maximal effect
Outline: as §2

For COc1ccccc1N1CCN(CC(O)COc2cccc3ccccc23)CC1 (centres undefined), the Potency [1] was “inactive”, the max response [2] was 7.63% (inactive) and 7.03% (inactive) and the parasite growth, % of DMSO control [3] was 64.9%. For the same molecule, the parasite growth remaining, % of DMSO control (lower = more inhibition) [4] was 98.8%, the parasite growth, % of control (lower = inhibition) [5] was 65.8% and the growth, % of control [6] was 74.7%. For the same molecule, the cell viability, % of control (lower = more cytotoxic) [7] was 156%, the viability (% of control) [8] was 112% and the Potency [9] was “inactive”. For the same molecule, the Potency [10] was “inactive” and the outcome [11] was “inactive”.

In the case of COc1ccc2c(c1)c(CC(=O)O)c(C)n2C(=O)c1ccc(Cl)cc1, the Potency [1] is reported as “inactive”, the max response [12] is reported as 11.9% (inactive) and -6.39% (inactive) and the parasite growth, % of DMSO control [3] is reported as 55.7%. For the same molecule, the parasite growth remaining, % of DMSO control (lower = more inhibition) [4] was 103%, the parasite growth, % of control (lower = inhibition) [5] was 127% and the growth, % of control [6] was 83.6%. For the same molecule, the cell viability, % of control (lower = more cytotoxic) [7] was 127%, the viability (% of control) [8] was 104% and the Potency [9] was “inactive”. The Potency [10] was “inactive” and the Potency [13] was 14.8 µM (active).

With CN1C(C(=O)Nc2ccccn2)=C(O)c2ccccc2S1(=O)=O the Potency [1] was “inactive”, the max response [2] was -1.29% (inactive) and 1.85% (inactive) and the parasite growth, % of DMSO control [3] was 77.2%. For the same molecule, the parasite growth remaining, % of DMSO control (lower = more inhibition) [4] was 88.2%, the parasite growth, % of control (lower = inhibition) [5] was 136% and the growth, % of control [6] was 90.6%. For the same molecule, the cell viability, % of control (lower = more cytotoxic) [7] was 61.5%, the viability (% of control) [8] was 8.08% and the Potency [9] was “inactive”. The Potency [10] was “inactive”, the Potency [14] was “inactive” and the outcome [11] was “inactive”.

For C[C@@H]1CC(=O)NN=C1c1ccc(NN=C(C#N)C#N)cc1, the parasite growth, % of DMSO control [3] was 8.76%, the parasite growth remaining, % of DMSO control (lower = more inhibition) [4] was 6.4% and the parasite growth, % of control (lower = inhibition) [5] was 33.2%. The growth, % of control [6] was 9.14%, the cell viability, % of control (lower = more cytotoxic) [7] was 7.71% and the viability (% of control) [8] was 5.81%. The Potency [9] was “inactive”, the Potency [10] was “inactive” and the Potency [15] was 20.9 µM (active). For the same molecule, the Potency [16] was 20.9 µM (active), the Potency [14] was “inactive” and the outcome [11] was “inactive”.

In the case of CN(C)C(=O)C(CCN1CCC(O)(c2ccc(Cl)cc2)CC1)(c1ccccc1)c1ccccc1, the cell viability, % of control (lower = more cytotoxic) [7] is reported as 71%, the viability (% of control) [8] is reported as 12.1% and the Potency [9] is reported as “inactive”. The Potency [10] was “inactive”, the Potency [17] was 20.9 µM (active) and the Potency [16] was 18.7 µM (active). For the same molecule, the outcome [11] was “inactive”.

In the case of NCCCCCC(=O)O, the Potency [1] is reported as “inactive”, the parasite growth, % of DMSO control [3] is reported as 417% and the parasite growth remaining, % of DMSO control (lower = more inhibition) [4] is reported as 91.3%. It also gave a parasite growth, % of control (lower = inhibition) [5] of 118%, a growth, % of control [6] of 708% and a cell viability, % of control (lower = more cytotoxic) [7] of 140%. The viability (% of control) [8] was 130%, the Potency [9] was “inactive” and the Potency [10] was “inactive”. The Potency [15] was “inactive”, the Potency [14] was “inactive” and the outcome [11] was “inactive”.

For Cn1cnc2c1c(=O)[nH]c(=O)n2C, the Potency [1] was “inactive”, the max response [2] was -9.46% (inactive) and -3.09% (inactive) and the max response [12] was -4% (inactive). It also gave a parasite growth, % of DMSO control [3] of 8.09%, a parasite growth remaining, % of DMSO control (lower = more inhibition) [4] of 7% and a parasite growth, % of control (lower = inhibition) [5] of 25.4%. It also gave a growth, % of control [6] of 9%, a cell viability, % of control (lower = more cytotoxic) [7] of 12.2% and a viability (% of control) [8] of 13.2%. For the same molecule, the Potency [9] was “inactive”, the Potency [10] was “inactive” and the Potency [16] was 23.5 µM (active). The Potency [14] was “inactive” and the outcome [11] was “inactive”.

With COc1cc2nc(N3CCN(C(=O)c4ccco4)CC3)nc(N)c2cc1OC the Potency [1] was “inactive”, the Potency [2] was 11.2 µM (active) and the parasite growth, % of DMSO control [3] was 4.68%. For the same molecule, the parasite growth remaining, % of DMSO control (lower = more inhibition) [4] was 20.6%, the parasite growth, % of control (lower = inhibition) [5] was 8.89% and the growth, % of control [6] was 2.87%. The cell viability, % of control (lower = more cytotoxic) [7] was 8.89%, the viability (% of control) [8] was 5.38% and the Potency [9] was “inactive”. For the same molecule, the Potency [10] was “inactive” and the Potency [15] was 18.7 µM (active).

For Cc1ccccc1N1C(=O)c2cc(S(N)(=O)=O)c(Cl)cc2NC1C (centres undefined), the Potency [1] was “inactive”, the max response [2] was 6.66% (inactive) and 10.8% (inactive) and 1.37% (inactive) and the parasite growth, % of DMSO control [3] was 92.5%. For the same molecule, the parasite growth remaining, % of DMSO control (lower = more inhibition) [4] was 51%, the parasite growth, % of control (lower = inhibition) [5] was 83.2% and the growth, % of control [6] was 72.5%. For the same molecule, the cell viability, % of control (lower = more cytotoxic) [7] was 73.5%, the Potency [9] was “inactive” and the Potency [10] was “inactive”. For the same molecule, the Potency [13] was “inactive”, the Potency [17] was “inactive” and the Potency [15] was “inactive”. The Potency [16] was “inactive” and the outcome [11] was “inactive”.

Reference: PubChem BioAssay (NCATS)
